Experimental data as given in PubChem BioAssay.
The source made the active and inactive calls. Unless noted, the rule behind the calls is not given here.

Tests used:
[1] = resazurin metabolic signal in HepG2 cells – cell-based, resazurin fluorescence, 24 h, PK04 Diversity Set, profiling panel (AID 1172); conditions: HepG2 viability, higher = more signal; note: test concentration not given here
[2] = budding yeast growth changes without added modifier – OD600, strain BY4716, 24 h, basal condition, primary screen (AID 1173); conditions: S. cerevisiae BY4716 growth, OD600, 24 h; higher = more signal, called active from +8 up or from −8 down
[3] = viability profiling in MM1S myeloma cells – cell-based, resazurin fluorescence, basal, 24 h, PK04 Diversity Set, profiling panel (AID 1174); conditions: higher = more signal, called active from +8 up or from −8 down;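 note: MM1S multiple myeloma cell line; test concentration not given here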
[4] = target: Dihydroorotate dehydrogenase (quinone), mitochondrial (Plasmodium falciparum (isolate 3D7)) (UniProt Q08210); assay: inhibition of P. falciparum DHODH – biochemical, C-terminal His tag, absorbance 600 nm, primary screen (AID 1175); conditions: PfDHODH enzyme, DCIP absorbance 600 nm; higher = more signal, called active from +8 up or from −8 down;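 note: recombinant parasite enzyme with a five histidine tag at its C terminus; test concentration not given here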
[5] = inhibition of PAO1 biofilm formation – strain PAO1, LB-PBS medium, absorbance 600 nm, primary screen (AID 1176); note: test concentration not given here; conditions: P. aeruginosa PAO1 growth/biofilm, A600, 12 h; higher = more signal
[6] = growth modulation of vineyard yeast isolate – strain RM11-1a, OD600, basal, 24 h, primary screen (AID 1177);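 note: cultures grown under basal conditions with no added stressor; test concentration not given here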; conditions: S. cerevisiae RM11-1a growth, OD600, 24 h; higher = more signal, called active from +8 up or from −8 down
[7] = growth of efflux-deficient E. coli DRC39 – strain DRC39, OD650, 24 h, E. coli filamentation inducers, primary screen (AID 1178);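 note: growth measured as culture turbidity by optical density at 650 nm; test concentration not given here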; conditions: E. coli DRC39 acrAB, higher = more signal, called active from +8 up or from −8 down
[8] = growth of efflux-deficient E. coli DRC39 – strain DRC39, OD650, 48 h, E. coli filamentation inducers, primary screen (AID 1179);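 note: screen aims at cell division blockers that make cells filament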; conditions: E. coli DRC39 delta-acrAB growth, higher = more signal, called active from +8 up or from −8 down
[9] = viability profiling in RPMI8226 myeloma cells – cell-based, resazurin fluorescence, basal, 24 h, PK04 Diversity Set, profiling panel (AID 1180); conditions: higher = more signal;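 note: RPMI8826 multiple myeloma cell line at 5000 cells per well; test concentration not given here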
[10] = target: E3 ubiquitin-protein ligase XIAP (Homo sapiens) (UniProt P98170); assay: small molecules binding XIAP protein – biophysical, small-molecule microarray, fluorescence 635 nm, primary screen (AID 1181); conditions: higher = more signal;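 note: score merges 667 nm emission and signal to noise over triplicate slides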
Sequence of E3 ubiquitin-protein ligase XIAP (Homo sapiens) (P98170 whole entry, looked up): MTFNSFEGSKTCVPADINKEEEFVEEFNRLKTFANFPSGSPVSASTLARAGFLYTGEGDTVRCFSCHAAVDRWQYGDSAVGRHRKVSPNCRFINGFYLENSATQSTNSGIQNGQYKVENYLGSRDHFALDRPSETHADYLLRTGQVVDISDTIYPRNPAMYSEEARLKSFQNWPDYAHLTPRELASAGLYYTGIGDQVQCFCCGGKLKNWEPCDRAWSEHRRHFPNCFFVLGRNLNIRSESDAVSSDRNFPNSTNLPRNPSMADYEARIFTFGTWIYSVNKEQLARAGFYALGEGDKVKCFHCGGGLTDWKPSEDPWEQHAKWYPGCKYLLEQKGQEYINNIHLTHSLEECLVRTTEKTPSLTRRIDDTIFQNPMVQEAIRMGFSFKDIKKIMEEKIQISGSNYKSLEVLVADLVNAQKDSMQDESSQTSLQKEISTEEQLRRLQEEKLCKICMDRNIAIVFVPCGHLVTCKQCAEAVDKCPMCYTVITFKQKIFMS

Sequence of Dihydroorotate dehydrogenase (quinone), mitochondrial (Plasmodium falciparum (isolate 3D7)) (Q08210 whole entry, looked up): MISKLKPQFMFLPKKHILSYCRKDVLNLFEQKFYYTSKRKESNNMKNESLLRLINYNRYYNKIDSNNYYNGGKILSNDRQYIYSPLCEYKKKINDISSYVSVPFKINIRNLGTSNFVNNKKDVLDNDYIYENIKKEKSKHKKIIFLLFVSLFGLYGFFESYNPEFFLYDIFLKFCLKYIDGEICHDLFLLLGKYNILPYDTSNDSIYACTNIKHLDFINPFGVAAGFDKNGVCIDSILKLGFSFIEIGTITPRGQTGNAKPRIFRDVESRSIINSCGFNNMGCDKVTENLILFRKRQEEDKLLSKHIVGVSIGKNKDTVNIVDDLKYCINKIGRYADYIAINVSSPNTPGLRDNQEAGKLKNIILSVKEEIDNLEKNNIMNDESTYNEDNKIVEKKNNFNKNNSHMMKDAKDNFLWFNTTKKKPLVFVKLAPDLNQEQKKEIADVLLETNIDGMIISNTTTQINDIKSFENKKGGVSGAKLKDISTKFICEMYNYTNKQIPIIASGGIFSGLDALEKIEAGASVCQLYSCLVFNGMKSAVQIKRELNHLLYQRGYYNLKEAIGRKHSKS

Row | Structure (SMILES) | z-score [1] | z-score [2] | z-score [3] | composite z-score [4] | z-score [5] | z-score [6] | z-score [7] | z-score [8] | z-score [9] | composite z-score [10]
1 | CN(C)CCCNC(=O)[C@@H]1c2ccccc2C(=O)N(Cc2cc(F)cc(C(F)(F)F)c2)[C@H]1c1ccc(CO)cc1 | 0.0356 | -0.473 (inactive) | -0.62 (inactive) | 0.0999 (inactive) | 0.348 (inactive) | 0.0333 (inactive) | -0.0392 (inactive) | -0.578 (inactive) | -0.359 | -0.0172
2 | COc1ccc([Si](C)(C)[C@H]2[C@H](CCO)O[C@@]3(C(=O)N(Cc4cccc(NC(=O)[C@H](C)O)c4)c4ccccc43)[C@@H]2C)cc1 | -5.76 | -0.321 (inactive) | -9.08 (active) | 1.35 (inactive) | 1.19 (inactive) | 4.03 (inactive) | 1.7 (inactive) | 1.14 (inactive) | -6.16 | 0.131
3 | COc1ccc(O[C@H]2C=C[C@@H](c3ccccc3)O[C@@H]2CON=C[C@@H](C)[C@H](OCc2ccccc2)C(C)C)cc1 | -0.821 | 0.742 (inactive) | -1.69 (inactive) | -0.896 (inactive) | -0.348 (inactive) | 0.443 (inactive) | 0.335 (inactive) | 1.01 (inactive) | -0.854 | 0.144
4 | CC1(C)OCC(C(O)C2=CCCCC2=O)CO1 (stereo not given) | -0.786 | -0.124 (inactive) | 0.665 (inactive) | 0.523 (inactive) | 1.49 (inactive) | 0.205 (inactive) | -0.85 (inactive) | -2.63 (inactive) | 0.297 | -0.294
5 | CCOC(=O)CCN1C(=O)[C@H]2[C@H]3[C@H](O)[C@H](O)CC(=NOC[C@@H](O)COCc4ccco4)[C@@H]3CC[C@H]2C1=O | -0.454 | 0.846 (inactive) | -1.27 (inactive) | 0.318 (inactive) | -0.0121 (inactive) | 0.176 (inactive) | -0.153 (inactive) | 0.324 (inactive) | -0.8 | -0.124
6 | CO[C@H]1COC(=O)[C@@H]2CCCN2C(=O)CC=C[C@@H](C)[C@H](OC)COC(=O)CC=C[C@@H]1C | 0.233 | -1.16 (inactive) | 0.89 (inactive) | -0.652 (inactive) | 0.696 (inactive) | -2.08 (inactive) | 1.04 (inactive) | 0.375 (inactive) | -0.395 | -0.137
7 | COc1ccc(OC[C@H]2Cc3c(-c4ccccc4)nc4c(c3CO2)CN(CCOc2ccccc2)CC4)cc1 | -0.376 | -2.37 (inactive) | -0.0593 (inactive) | -3.16 (inactive) | -0.765 (inactive) | -0.314 (inactive) | -1.17 (inactive) | -0.458 (inactive) | 0.578 | -0.111
8 | CCOC(=O)CCN1C(=O)[C@H]2[C@H]3[C@H](O)C=CC(=O)[C@@H]3CC[C@H]2C1=O | -0.0089 | 0.454 (inactive) | 0.606 (inactive) | 0.231 (inactive) | 0.0942 (inactive) | 0.713 (inactive) | 0.446 (inactive) | -0.689 (inactive) | 0.353 | 0.0356
9 | CC(C)=CCCC(C)=CCON=C1C[C@@H](O)[C@@H](O)[C@@H]2[C@@H]3C(=O)N(C[C@@H]4CCCO4)C(=O)[C@@H]3CC[C@@H]12 | 0.502 | -0.242 (inactive) | -0.041 (inactive) | -0.111 (inactive) | -0.261 (inactive) | 0.348 (inactive) | 0.122 (inactive) | 0.511 (inactive) | 0.424 | -0.264
10 | COc1cccc([C@H]2Oc3ccc(OC)cc3C(=NO[C@H](C)c3cn([C@@H]4COC[C@H]4O)nn3)[C@@H]2O)c1 | -0.859 | -0.117 (inactive) | 0.0029 (inactive) | -2.1 (inactive) | -0.409 (inactive) | -0.761 (inactive) | -0.537 (inactive) | -2.22 (inactive) | -0.238 | 0.0264
11 | CC(C)=NOCc1cccc(-c2cc(-c3ccccc3)no2)c1 | -0.714 | 0.671 (inactive) | -0.862 (inactive) | -0.502 (inactive) | 0.475 (inactive) | -0.39 (inactive) | 1.19 (inactive) | -1.41 (inactive) | -0.975 | -0.288
12 | O=C(CS)NCCCCCNC(=O)[C@H]1C[C@H]2C(=O)N3CCC[C@H]3C(=O)N2[C@H]1c1cccc(OCCO)c1 | 0.0716 | -0.358 (inactive) | 0.85 (inactive) | 0.274 (inactive) | -0.667 (inactive) | 0.18 (inactive) | -0.201 (inactive) | 0.36 (inactive) | 0.472 | 0.0785
13 | COc1ccc(O[C@H]2C=C[C@@H](c3ccccc3)O[C@@H]2COC(=O)CCC(C)=NOC(C)CN2CCCCc3nc(C)c(C)cc32)cc1 (stereo not given in full) | 0.957 | 0.756 (inactive) | 1.1 (inactive) | 0.0159 (inactive) | -0.279 (inactive) | 0.181 (inactive) | 0.825 (inactive) | 0.42 (inactive) | 0.948 | 0.533
